CYP2C9 activ: activators of human CYP2C9. P11712. recombinant CYP2C9, luciferin-H conversion, luminescence; hits give high values; factor 1 = untreated enzyme, 0 = blocked. activation factor at 5 µM. hit rate 1.4% among 96,000. AID 1024;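 active = activation factor of 2 or more for CYP2C9 at a 5 µM dose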;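 also: 0 = sulfaphenazole-blocked wells and 1 = vehicle-only wells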
CYP2C19 act: increases human CYP2C19 enzyme activity. P33261. recombinant CYP2C19, luciferin-H EGE luminescence; hits give high values; 0 = fully inhibited enzyme, 1 = untreated enzyme. activation factor at 5 µM. 96,000 tested, under 10 active;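 active = activation factor of at least 2 at 5 µM in the primary screen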;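 also: 0 = wells with 2.5 mM tranylcypromine and 1 = vehicle-only wells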
Target sequence (P33261 whole entry, looked up): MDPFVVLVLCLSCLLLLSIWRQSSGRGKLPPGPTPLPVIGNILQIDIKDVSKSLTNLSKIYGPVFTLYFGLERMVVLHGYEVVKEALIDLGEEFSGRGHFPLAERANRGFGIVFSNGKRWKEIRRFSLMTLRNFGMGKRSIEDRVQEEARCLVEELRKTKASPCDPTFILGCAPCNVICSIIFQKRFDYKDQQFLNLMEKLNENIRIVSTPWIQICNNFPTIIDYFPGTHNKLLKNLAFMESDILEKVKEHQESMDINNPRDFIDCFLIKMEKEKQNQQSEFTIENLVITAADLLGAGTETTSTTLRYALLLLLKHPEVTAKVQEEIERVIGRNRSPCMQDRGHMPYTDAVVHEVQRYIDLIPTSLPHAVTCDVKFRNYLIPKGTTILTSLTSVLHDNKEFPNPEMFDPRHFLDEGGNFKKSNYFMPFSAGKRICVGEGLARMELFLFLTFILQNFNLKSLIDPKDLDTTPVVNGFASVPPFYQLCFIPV
PostGolgi ctrl: growth of the yeast control strain, post-Golgi counter-screen | inhibition, % at 10 µM | AID 738 | efflux-deficient yeast background strain, growth absorbance A615, 16 h | hit rate 5% among 98,000
CYP2C9 inh: human CYP2C9 inhibition | P11712 | CYP2C9 Supersomes, luciferin-H conversion, luminescence | inhibition, % at 5 µM | hit rate 20% among 96,000 | AID 777;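 active = blocking of liver enzyme CYP2C9 beyond about 50% at 5 µM, limit read from the data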
PostGolgi yeast: growth inhibition of a yeast mutant, post-Golgi transport screen; post-Golgi transport phenotypic cell assay; inhibition, % at 10 µM; hit rate 0.9% among 98,000;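 also: yeast cells grown in 1536-well plates; yeast grown about 18 h at 30C before absorbance read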
CYP2C19 inhib: inhibitors of human CYP2C19. P33261. CYP2C19 Supersomes, luciferin-H EGE luminescence, 30 min. inhibition, % at 5 µM. hit rate 21% among 96,000;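 active = CYP2C19 inhibition above a set limit at 5 µM in the primary screen, cut at about 50% in these data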;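 also: plate controls were negative control wells for no effect and 2.5 mM tranylcypromine positive control for full effect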
An asterisk follows results filed as active; · = not tested or not shown. Sampled rows, rich in hits. Any-hit rate of the full collection: about 32%. Rule as the data show it, unless noted: active = inhibition above about 30%; inactive = the rest.

SMILES | CYP2C9 activ | CYP2C19 act | PostGolgi ctrl | CYP2C9 inh | PostGolgi yeast | CYP2C19 inhib
COc1ccc(NC(=O)c2oc3ccccc3c2NC(=O)c2ccco2)cc1 | 0.8 | 0.4 | -4 | 19 | 2 | 60*
Clc1cc2nc3ccccn3c2cc1Cl | 1 | 0.8 | 18 | -1 | 5 | 17
Cc1ccccc1N1C(=O)C(Cl)=C(N2CCCCCC2)C1=O | 0.8 | 0.7 | 40* | 16 | -3 | 28
Cn1c(CNc2cccc(Cl)c2)nnc1SCC(=O)OC1CCCCC1 | 0.2 | 0.2 | 19 | 81* | 2 | 79*
CCN(CCCNC(=O)c1c(C)cc(=O)oc1C)c1cccc(C)c1 | 0.3 | 0.1 | 23 | 72* | -1 | 92*
Cn1c(C(=O)N2CCCc3ccccc32)cc2sccc21 | 0.7 | 0.3 | 13 | 31 | -6 | 71*
CCOC(OCC)P(=O)(c1ccccc1)c1ccccc1 | 1.1 | 1.1 | 20 | -12 | 11 | -6
C=CCn1c(COc2ccc(Cl)cc2)nnc1SCc1ccc(C#N)cc1 | 0.6 | 0.6 | 41* | 39 | 47* | 39
CCOC(=O)c1cccc(S(=O)(=O)N(CCO)Cc2cc3cc(OC)c(OC)cc3[nH]c2=O)c1 | 1 | 1 | -3 | 2 | 2 | 3
CC1CCN(S(=O)(=O)c2ccc3ncn(CC(=O)N(C)Cc4ccccc4)c(=O)c3c2)CC1 | 0.5 | 0.8 | 7 | 49 | 0 | 18
CCOc1cccc(C(=O)N2CCCCC2c2cccnc2)c1 (stereo not given) | 2.1* | 0.6 | 3 | -108 | -16 | 43
Cc1ccc(Cn2c3ccccc3c3cn[nH]c(=O)c32)cc1 | 0.8 | 1 | 3 | 18 | -1 | -1
O=C(CN1CCOCC1)Nc1ncc(Cc2cccc3ccccc23)s1 | 1.1 | 0.7 | 3 | -5 | -6 | 27
CN(C)c1cccc(C(=O)OCC(=O)NCC2CCCO2)c1 (stereo not given) | 2.6* | 0.3 | -2 | -161 | -4 | 67*
COc1ccc(C(C(=O)NC2CCCC2)N(Cc2ccccc2)C(=O)c2nsc(Cl)c2Cl)cc1 (stereo not given) | 0.4 | 0.4 | 1 | 64* | 13 | 61*
COc1cccc(N2CC(C)Cn3c2nc2c3c(=O)n(CCN3CCOCC3)c(=O)n2C)c1 (stereo not given) | 1 | 1.1 | 0 | -1 | -6 | -7
COc1ccc(-n2nnnc2SCC#CCO)cc1 | 0.6 | 0.1 | -1 | 45 | 3 | 90*
CCc1ccc(-n2c(Cn3nc(C(F)(F)F)cc3C)n[nH]c2=S)cc1 | 1.1 | 1.1 | 6 | -10 | -5 | -8
CC1NC(=O)N(C)C2NC(=O)N(C)C(c3ccccc3)C12 (stereo not given) | 1 | 1 | 9 | 0 | -3 | -1
CCCC(OC(=O)CC1Sc2ccccc2NC1=O)C(=O)NCc1ccco1 (stereo not given) | 0.7 | 0.7 | -2 | 33 | -2 | 28
COn1c(SCc2ccc(C)cc2C)nc2ccccc2c1=O | 0.1 | 0.3 | 15 | 93* | -8 | 73*
CC(c1ccco1)N(C(=O)COc1ccc(Cl)cc1)c1ccccn1 (stereo not given) | 0.9 | 0.7 | -6 | 14 | 4 | 30
NC(=O)c1c(NC(=O)CN2C(=O)CCC2=O)sc2c1CCCCC2 | 0.9 | 1 | -9 | 8 | 32* | -1
CCS(=O)(=O)N1CCN(C2CCC(C)CC2)CC1 (stereo not given) | 1.1 | 1 | 2 | -13 | 7 | -2
COc1ccc2[nH]c(=O)c(CN(C)C(=O)c3ccncc3)cc2c1 | 0.4 | 0.1 | 8 | 60* | 6 | 92*
SMILES | CYP2C9 activ | CYP2C19 act | PostGolgi ctrl | CYP2C9 inh | PostGolgi yeast | CYP2C19 inhib
CC(=O)Nc1ccc(S(=O)(=O)Nc2nc3ccccc3s2)cc1 | 0.4 | 0.7 | 7 | 62* | 1 | 33
CC(C)c1ccc(-c2nc(N3CCOCC3)[nH]c(=O)c2C#N)cc1 | 0.9 | 0.9 | 22 | 11 | 0 | 8
Cc1c(C(=O)Nc2ccccc2)oc2c1C(=O)CC(C)(C)C2 | 0.7 | 1 | 7 | 29 | -4 | -1
CCOC(=O)Nc1cc(=O)c2ccccc2o1 | 0.8 | 0.9 | 43* | 19 | -6 | 6
CC(=C/C(=O)O)/C=C/c1cccs1 | 1 | 1 | -10 | -2 | 5 | -3
c1ccc(CCNc2nc3ccccc3s2)cc1 | 0.2 | 0 | 11 | 82* | -4 | 97*
O=C(c1ccncc1)c1ccc(Br)cc1 | 0.4 | 0.5 | -2 | 62* | -16 | 45
Cc1cc(=O)oc(C)c1C(=O)N1CCN(C(c2ccccc2)c2ccccc2)CC1 | 0.6 | 0.6 | 8 | 36 | 21 | 40
CS(=O)(=O)N(CC(=O)N1CCc2ccccc2C1)c1ccc2c(c1)OCO2 | 0.8 | 0.1 | 5 | 24 | -3 | 88*
N#CC(=C1CCCC1)c1nc(-c2ccccc2O)cs1 | 0.6 | 0.3 | 7 | 37 | -17 | 72*
CC1(C)Cc2cccc(OCC(=O)Nc3cccnc3)c2O1 | 0.8 | 0.7 | -1 | 19 | 3 | 28
CCOC(=O)c1c(C)[nH]c(C)c1C(=O)CSc1nnc(-c2cc(OC)c(OC)c(OC)c2)o1 | 0.7 | 0.8 | -2 | 26 | 5 | 15
CCOC(=O)C1CCCN(C(=O)c2ccccc2Oc2ccccc2)C1 (stereo not given) | 0 | 0.1 | 6 | 99* | -12 | 87*
CC(=O)Nc1ccc(S(=O)(=O)N2C3CCCC2CC(NC(=O)C2CCCCC2)C3)cc1 (stereo not given) | 0.7 | 0.9 | -4 | 27 | -5 | 14
O=C(CSc1nc2cc(Cl)ccc2o1)NCCc1ccccc1 | 0.3 | 0.5 | 23 | 65* | 3 | 51*
CCC/C(=N\NC(=O)c1csc(C)c1C)c1cccs1 | 1.2 | 0.3 | 23 | -19 | 6 | 67*
CCSc1nnc([C@H](Cc2ccccc2)NC(=O)OC(C)(C)C)o1 | 0.7 | 0.8 | 3 | 29 | -11 | 21
O=C(CC1Sc2ccccc2NC1=O)OC(C(=O)NCCc1ccccc1)c1cccnc1 (stereo not given) | 0.7 | 0.4 | 3 | 30 | 5 | 55*
CCOC(=O)N1CCN(c2cc3[nH]c(=S)[nH]c3cc2F)CC1 | 1.1 | 0.8 | -9 | -9 | 10 | 15
Cc1ccc(NC(=O)C(=O)NNC(=O)c2ccccc2C)cc1Cl | 1.2 | 0.9 | 2 | -17 | 6 | 9
CC(C)(C)C1CCc2c(C(=O)N/N=C/c3cccs3)csc2C1 (stereo not given) | 0.4 | 0.7 | -6 | 63* | 12 | 35
CCc1cc2c(N3CCCCC3)ncnc2s1 | 0.3 | 0.1 | 1 | 65* | 3 | 87*
Nc1cc(=O)[nH]c(SCC(=O)NCC2CCCO2)n1 (stereo not given) | 1.2 | 1.1 | 0 | -15 | 5 | -12
Cc1cc(S(=O)(=O)NCCN(C)C)c(C)s1 | 0.9 | 1 | 4 | 6 | 3 | -2
O=C(c1cccc(S(=O)(=O)N2CCCC2)c1)c1cccc(S(=O)(=O)N2CCCC2)c1 | 0.9 | 0.9 | 12 | 6 | 24 | 10
Cc1cccc(NS(=O)(=O)c2cccc3nsnc23)c1 | 0.9 | 0.2 | 3 | 13 | -15 | 76*
O=C(NCCNC(=O)c1cc(OCC(F)(F)F)ccc1OCC(F)(F)F)Nc1ccccc1 | 0.4 | 0.8 | 11 | 57* | -3 | 22

From PubChem BioAssay
